Assay results as given in PubChem BioAssay (Tox21).
“And” between values parts separate entries of the source, which are not always exact repeats. Equal entries are not always repeated. Where a structure was tested more than once in an assay, its records may differ in their call. The source made the active and inactive calls. A call without a number means that no potency is given here. Unless noted, calls come from the whole dose curve; as a rule, active = well fitted curve in the direction sought with a large enough effect in the repeat runs; inconclusive = weak or mixed curves; inactive = no such curve, though single readings can be large; an effect the other way counts as inactive or inconclusive.

Tests used:
[1] = qHTS assay to identify small molecule antagonists of the thyroid receptor (TR) signaling pathway - cell viability counter screen (AID 743064); note: nearly all actives have a fitted effect of over 50% in size; note: potency is the fitted concentration of half-maximal effect
Procedure, shortened: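 Plate GH3.TRE-Luc cells; incubate 4 h at 37 °C; add compound, then T3 to 1 nM final; incubate 23.5 h; add CellTiter-Fluor; incubate 30 min at 37 °C, 5% CO2; read fluorescence.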

[2] = tested on: thyroid hormone receptor (rat, GH3 cells); test: qHTS assay to identify small molecule agonists of the thyroid receptor (TR) signaling pathway (AID 743066; calls by dose curve)
[3] = molecular target: Estrogen receptor (Homo sapiens) (UniProt P03372); test: qHTS assay to identify small molecule antagonists of the estrogen receptor alpha (ER-alpha) signaling pathway (AID 743069; active = well fitted curve in the direction sought with a large enough effect in the signal ratio in the repeat runs, not every such curve was filed as active; inconclusive = weak or mixed curves, or effect the other way; inactive = no such curve, though single readings can be large or run the other way; the % refers to the signal ratio; note: potency is the fitted concentration of half-maximal effect)
Estrogen receptor (Homo sapiens), sequence (P03372 whole entry, looked up): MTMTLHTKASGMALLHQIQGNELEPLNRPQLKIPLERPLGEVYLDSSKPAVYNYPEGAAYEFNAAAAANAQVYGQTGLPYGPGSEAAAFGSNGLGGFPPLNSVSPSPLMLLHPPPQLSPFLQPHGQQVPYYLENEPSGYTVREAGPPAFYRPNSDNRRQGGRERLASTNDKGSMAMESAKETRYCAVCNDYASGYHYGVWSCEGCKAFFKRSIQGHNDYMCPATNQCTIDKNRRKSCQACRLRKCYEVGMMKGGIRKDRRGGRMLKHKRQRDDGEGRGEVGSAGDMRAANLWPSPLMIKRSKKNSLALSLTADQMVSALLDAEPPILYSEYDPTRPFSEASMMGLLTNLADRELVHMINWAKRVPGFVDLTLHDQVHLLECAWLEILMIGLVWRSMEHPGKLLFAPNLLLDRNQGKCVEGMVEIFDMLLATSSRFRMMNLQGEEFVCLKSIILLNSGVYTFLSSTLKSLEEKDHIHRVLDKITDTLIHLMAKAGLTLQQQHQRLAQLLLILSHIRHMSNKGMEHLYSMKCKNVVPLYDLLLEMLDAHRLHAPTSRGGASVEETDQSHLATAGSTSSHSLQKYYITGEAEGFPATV
Procedure, shortened: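 Estradiol-stimulated ER-alpha-UAS-bla HEK293 cells, 18 hr compound exposure at 37C. LiveBLAzer B/G substrate, 2 hr RT, fluorescence read.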

[4] = qHTS assay to identify small molecule antagonists of the estrogen receptor alpha (ER-alpha) signaling pathway - cell viability counter screen (AID 743074; calls by dose curve;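 note: HEK293 cells carrying ER-alpha-UAS-bla reporter stimulated with 17beta-estradiol; nearly all actives have a fitted effect of over 45% in size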; note: potency is the fitted concentration of half-maximal effect)
[5] = molecular target: Estrogen receptor (Homo sapiens) (UniProt P03372); test: qHTS assay to identify small molecule agonists of the estrogen receptor alpha (ER-alpha) signaling pathway (AID 743075; calls by dose curve;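 note: HEK293 GripTite cells with ER-alpha and UAS-driven beta-lactamase reporter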)
[6] = molecular target: Estrogen receptor (Homo sapiens) (UniProt P03372); test: qHTS assay to identify small molecule agonists of the estrogen receptor alpha (ER-alpha) signaling pathway using the BG1 cell line (AID 743079); settings: BG1Luc4E2 cells, ERE-luciferase agonist, 22 h; activation: at 70.3 µM (top of the series); note: nearly all actives have a fitted effect of over 20% in size; note: potency is the fitted concentration of half-maximal effect
[7] = qHTS assay to identify small molecule antagonists of the estrogen receptor alpha (ER-alpha) signaling pathway using the BG1 cell line (AID 743080; calls by dose curve;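 note: BG1 cells stimulated with 17beta-estradiol alongside compound; nearly all actives have a fitted effect of over 25% in size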; note: potency is the fitted concentration of half-maximal effect)
Procedure, shortened: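 Luminescence from a 4×ERE-luciferase reporter in BG1-Luc-4E2 cells served as read-out. Cells, pre-cultured 5 days in stripped-serum phenol-red-free medium, were exposed to compound with 17beta-estradiol co-stimulation for 21.5 h at 37 C.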

[8] = qHTS assay to identify small molecule antagonists of the estrogen receptor alpha (ER-alpha) signaling pathway using the BG1 cell line - cell viability counter screen (AID 743081);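 note: compound given together with 17beta-estradiol as the ER stimulus; nearly all actives have a fitted effect of over 45% in size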; note: potency is the fitted concentration of half-maximal effect
Aromatase (Homo sapiens) = Aromatase (Homo sapiens) (UniProt P11511); test: qHTS assay to identify aromatase inhibitors (AID 743083); note: nearly all actives have a fitted effect of over 55% in size; note: potency is the fitted concentration of half-maximal effect
Aromatase (Homo sapiens), sequence (P11511 whole entry, looked up): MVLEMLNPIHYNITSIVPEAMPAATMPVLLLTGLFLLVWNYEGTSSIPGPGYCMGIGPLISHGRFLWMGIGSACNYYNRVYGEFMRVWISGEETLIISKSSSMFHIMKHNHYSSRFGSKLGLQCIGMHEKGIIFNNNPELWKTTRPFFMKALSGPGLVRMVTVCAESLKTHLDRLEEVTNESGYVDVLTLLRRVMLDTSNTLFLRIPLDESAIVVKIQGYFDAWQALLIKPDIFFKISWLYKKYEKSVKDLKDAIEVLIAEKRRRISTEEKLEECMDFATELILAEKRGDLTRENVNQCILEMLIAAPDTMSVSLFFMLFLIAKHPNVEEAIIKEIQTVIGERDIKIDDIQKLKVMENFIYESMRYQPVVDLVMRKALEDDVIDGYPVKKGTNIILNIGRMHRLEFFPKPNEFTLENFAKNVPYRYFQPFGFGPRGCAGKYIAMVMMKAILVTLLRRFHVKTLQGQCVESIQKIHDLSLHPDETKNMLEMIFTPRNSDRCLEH

[9] = qHTS assay to identify aromatase inhibitors - cell viability counter screen (AID 743084);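 note: cells stimulated with testosterone during compound exposure; nearly all actives have a fitted effect of over 55% in size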; note: potency is the fitted concentration of half-maximal effect
[10] = molecular target: Aryl hydrocarbon receptor (Homo sapiens) (UniProt P35869); test: qHTS assay to identify small molecule that activate the aryl hydrocarbon receptor (AhR) signaling pathway (AID 743085); note: nearly all actives have a fitted effect of over 15% in size; note: potency is the fitted concentration of half-maximal effect;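 for activation: HG2L7.5c1 human HepG2 liver cells with stably integrated DRE-driven firefly reporter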
Aryl hydrocarbon receptor (Homo sapiens), sequence (P35869 whole entry, looked up): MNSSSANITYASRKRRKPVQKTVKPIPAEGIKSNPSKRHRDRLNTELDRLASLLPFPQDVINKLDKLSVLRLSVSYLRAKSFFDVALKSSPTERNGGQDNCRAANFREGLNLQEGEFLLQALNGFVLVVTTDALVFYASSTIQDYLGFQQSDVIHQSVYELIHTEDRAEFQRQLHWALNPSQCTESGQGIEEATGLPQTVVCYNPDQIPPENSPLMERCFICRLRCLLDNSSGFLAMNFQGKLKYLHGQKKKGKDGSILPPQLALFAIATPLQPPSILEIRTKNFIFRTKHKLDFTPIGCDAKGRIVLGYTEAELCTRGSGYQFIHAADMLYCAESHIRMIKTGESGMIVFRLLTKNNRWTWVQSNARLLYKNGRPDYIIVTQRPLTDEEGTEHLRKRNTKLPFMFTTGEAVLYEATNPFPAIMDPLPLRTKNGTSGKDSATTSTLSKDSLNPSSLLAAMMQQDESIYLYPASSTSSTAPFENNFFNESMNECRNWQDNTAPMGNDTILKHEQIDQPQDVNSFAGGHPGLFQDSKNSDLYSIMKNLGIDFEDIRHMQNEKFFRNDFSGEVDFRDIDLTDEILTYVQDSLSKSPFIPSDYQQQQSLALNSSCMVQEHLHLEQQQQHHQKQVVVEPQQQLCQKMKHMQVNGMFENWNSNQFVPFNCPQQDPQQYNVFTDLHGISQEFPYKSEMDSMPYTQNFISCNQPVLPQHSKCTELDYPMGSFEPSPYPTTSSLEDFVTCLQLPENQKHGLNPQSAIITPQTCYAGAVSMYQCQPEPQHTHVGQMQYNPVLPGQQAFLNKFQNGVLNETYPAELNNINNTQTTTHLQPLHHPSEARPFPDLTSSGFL
Procedure, shortened: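 Steps: seed HepG2-AhR-luc cells; allow 5 h at 37C; pin-transfer test compound or vehicle; incubate 24 h at 37C; add viability dye (30 min, 37C) and read fluorescence; add luciferase substrate (30 min, RT) and read luminescence.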

[11] = qHTS assay to identify small molecule that activate the aryl hydrocarbon receptor (AhR) signaling pathway - cell viability counter screen (AID 743086); note: nearly all actives have a fitted effect of over 45% in size; note: potency is the fitted concentration of half-maximal effect
Procedure, shortened: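 HepG2-AhR-luc (HG2L7.5c1) cells, 4000/well, were preincubated 5 h at 37C, exposed to compound in qHTS format for 24 hr at 37C, then given CellTiter-Fluor for 30 min; viability was read as fluorescence in the reporter wells.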

[12] = molecular target: Peroxisome proliferator-activated receptor gamma (Homo sapiens) (UniProt P37231); test: qHTS assay to identify small molecule antagonists of the peroxisome proliferator-activated receptor gamma (PPARg) signaling pathway (AID 743191; calls by dose curve; note: nearly all actives have a fitted effect of over 30% in size; note: potency is the fitted concentration of half-maximal effect)
Peroxisome proliferator-activated receptor gamma (Homo sapiens), sequence (P37231 whole entry, looked up): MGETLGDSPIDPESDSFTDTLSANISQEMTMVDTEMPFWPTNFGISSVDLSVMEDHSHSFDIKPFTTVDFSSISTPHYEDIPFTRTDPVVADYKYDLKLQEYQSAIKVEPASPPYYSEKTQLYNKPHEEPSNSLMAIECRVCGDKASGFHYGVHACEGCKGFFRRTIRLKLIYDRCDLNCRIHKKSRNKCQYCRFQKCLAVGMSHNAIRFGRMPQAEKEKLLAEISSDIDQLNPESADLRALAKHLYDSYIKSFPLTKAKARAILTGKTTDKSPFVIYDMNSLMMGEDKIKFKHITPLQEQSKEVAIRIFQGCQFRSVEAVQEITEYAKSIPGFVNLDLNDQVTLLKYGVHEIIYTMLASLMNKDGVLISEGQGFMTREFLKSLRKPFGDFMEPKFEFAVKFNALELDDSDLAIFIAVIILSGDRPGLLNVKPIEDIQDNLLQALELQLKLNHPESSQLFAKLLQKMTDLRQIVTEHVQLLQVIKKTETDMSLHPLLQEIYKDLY
Procedure, shortened: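 GeneBLAzer PPARg UAS-bla HEK293H cells carrying a UAS-driven beta-lactamase reporter were plated at 3000 cells/well, preincubated 5 h at 37C, then given compound for 17 h at 37C; LiveBLAzer B/G FRET substrate was read after 1 h at room temperature.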

[13] = qHTS assay to identify small molecule antagonists of the peroxisome proliferator-activated receptor gamma (PPARg) signaling pathway - cell viability counter screen (AID 743194); note: nearly all actives have a fitted effect of over 55% in size
Procedure, shortened: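 PPARg-UAS-bla HEK293H cells were plated, rested 5 h at 37 C, then treated with compounds plus rosiglitazone (50 nM final) for 17 h at 37 C; viability was then read by CellTiter-Glo luminescence after 30 min at room temperature.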

[14] = qHTS assay for small molecule agonists of the antioxidant response element (ARE) signaling pathway - cell viability counter screen (AID 743203; calls by dose curve; note: nearly all actives have a fitted effect of over 55% in size; note: potency is the fitted concentration of half-maximal effect)
Procedure, shortened: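 Cells (ARE-bla HepG2, 2,000/well) receive DMSO-dissolved compounds after a 5 hrs rest. Plates incubate 16 hrs at 37C/5% CO2. CellTiter-Glo luminescence is then recorded after 30 min at room temperature.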

[15] = qHTS assay for small molecule activators of the heat shock response signaling pathway - cell viability counter screen (AID 743209); note: nearly all actives have a fitted effect of over 50% in size
Procedure, shortened: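 Quantitative HTS format, Tox21 10K library. HeLa cells carrying an HSE-driven beta-lactamase reporter were treated 5 h at 37 C, then assessed for viability by CellTiter-Glo luminescence.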

[16] = qHTS assay for small molecule activators of the heat shock response signaling pathway (AID 743210; active = well fitted activation curve with a large enough effect in the signal ratio in the repeat runs, with a control signal flat, not every such curve was filed as active; inconclusive = weak or mixed curves; the % refers to the signal ratio;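 note: HeLa cells with beta-lactamase reporter driven by heat shock elements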)
Procedure, shortened: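 Reporter gene assay: HeLa cells stably bearing an HSE-bla construct, compound treatment 5 h at 37 C, LiveBLAzer substrate 2.5 h at RT, fluorescence intensity.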

[17] = qHTS assay to identify small molecule antagonists of the thyroid receptor (TR) signaling pathway (AID 743065); note: nearly all actives have a fitted effect of over 55% in size; note: potency is the fitted concentration of half-maximal effect
Procedure, shortened: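 GH3.TRE-Luc rat pituitary cells carrying two TR response elements driving luciferase were plated for 4 h, given compound plus 1 nM T3 (final), and incubated 23.5 h at 37 C. ONE-Glo luminescence measured reporter inhibition; CellTiter-Fluor fluorescence tracked cytotoxicity.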

[18] = molecular target: Peroxisome proliferator-activated receptor gamma (Homo sapiens) (UniProt P37231); test: qHTS assay to identify small molecule agonists of the peroxisome proliferator-activated receptor gamma (PPARg) signaling pathway (AID 743094; active = well fitted activation curve with a large enough effect in the signal ratio in the repeat runs, not every such curve was filed as active; inconclusive = weak or mixed curves, or effect the other way; inactive = no such curve, though single readings can be large or run the other way; the % refers to the signal ratio)
Procedure, shortened: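 Stably transfected HEK293H cells (GeneBLAzer PPARg UAS-bla) were incubated with test substances for 17 h at 37C after a 5 h pre-incubation; beta-lactamase activity was then detected by FRET substrate fluorescence.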

[19] = qHTS assay for small molecule agonists of the antioxidant response element (ARE) signaling pathway (AID 743202; active = well fitted activation curve with a large enough effect in the signal ratio in the repeat runs, not every such curve was filed as active; inconclusive = weak or mixed curves, or effect the other way; inactive = no such curve, though single readings can be large or run the other way; the % refers to the signal ratio; note: potency is the fitted concentration of half-maximal effect)
Procedure, shortened: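 Compounds delivered in DMSO to ARE-bla HepG2 cells (2,000 cells/well, pre-incubated 5 h) and left 16 h at 37 C. LiveBLAzer B/G FRET substrate then added for 2 h at RT before fluorescence reading.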

Row | SMILES | Potency [1] | outcome [2] | Potency [3] | Potency [4] | Potency [5] | Potency [6] | Potency [7] | Potency [8] | Potency (Aromatase (Homo sapiens)) | Potency [9] | Potency [10] | Potency [11] | Potency [12] | Potency [13] | Potency [14] | Potency [15] | Potency [16] | Potency [17] | Potency [18] | Potency [19]
1 | CNC(=S)NC | inactive | inactive | inactive | inactive | inactive | inactive | inactive | inactive | inactive | inactive | inactive | inactive | inactive | inactive | inactive | inactive | inactive | – | – | –
2 | COCCOC(=O)C1=C(C)NC(C)=C(C(=O)OC/C=C/c2ccccc2)C1c1cccc([N+](=O)[O-])c1 (stereo not drawn) | 13.3 µM (active) | – | 23.9 µM [inconclusive] (active) | inactive | inactive | – | inactive | inactive | – | – | 0.944 µM (active) | – | 18.8 µM (active) | inactive | – | inactive | inactive | 11.9 µM (active) | – | –
3 | CCCCOC(=O)CCS | inactive | – | inactive | inactive | inactive | – | – | inactive | – | inactive | inactive | inactive | – | inactive | inactive | inactive | inactive | inactive | inactive | inactive
4 | CCCCC(CC)C(=O)OCCOCCOCCOCCOC(=O)C(CC)CCCC (stereo not drawn) | inactive | inactive | inactive | inactive | inactive | inactive | inactive | inactive | – | – | inactive | inactive | – | inactive | inactive | inactive | inactive | – | inactive | inactive
5 | C=CC(C)(O)CCCC(C)CCCC(C)CCCC(C)C (stereo not drawn) | inactive | – | inactive | inactive | inactive | inactive | inactive | inactive | inactive | inactive | inactive | inactive | – | inactive | inactive | inactive | inactive | inactive | inactive | inactive
6 | O=C(Nc1ccccc1)Nc1ccccc1 | inactive | inactive | inactive | inactive | inactive | 19.4 µM (active) | – | inactive | inactive | inactive | 30.8 µM (active) | inactive | – | inactive | inactive | – | inactive | – | inactive | inactive
7 | CN(C)CCOC1=Cc2ccccc2Sc2ccc(Cl)cc21 | 10.6 µM (active) | – | inactive | – | inactive | inactive | inactive | inactive | – | – | inactive | – | – | inactive | inactive | inactive | inactive | 9.44 µM (active) | – | inactive
8 | CC1=C(/C=C/C(C)=C\C=C\C(C)=C\C(=O)O)C(C)(C)CCC1 | inactive | – | – | inactive | inactive | – | 243 nM (active) | inactive | inactive | – | inactive | inactive | inactive | inactive | inactive | inactive | inactive | inactive | – | –
9 | CCN(Cc1cccc(S(=O)(=O)O)c1)c1ccc(C(=C2C=CC(=[N+](CC)Cc3cccc(S(=O)(=O)[O-])c3)C=C2)c2ccccc2)cc1 | inactive | inactive | inactive | inactive | inactive | inactive | inactive | inactive | inactive | inactive | inactive | inactive | – | inactive | inactive | inactive | inactive | – | inactive | 38.3 µM (active)
10 | CC(=O)Oc1ccc2c(c1)CC[C@@H]1[C@@H]2CC[C@]2(C)[C@@H](O)CC[C@@H]12 | 26.6 µM (active) | – | – | inactive | – | – | – | inactive | inactive | inactive | inactive | inactive | – | inactive | inactive | inactive | inactive | 26.6 µM (active) | inactive | –
11 | C=CC(C)(C)CC(=O)OC | inactive | – | – | inactive | – | – | – | inactive | – | – | – | inactive | – | inactive | inactive | inactive | inactive | inactive | – | inactive
12 | NC(=O)N(O)[C@@H]1COc2cc(OCc3ccccc3)ccc21 | inactive | – | inactive | inactive | inactive | – | – | inactive | inactive | inactive | inactive | – | inactive | inactive | inactive | – | inactive | 61.1 µM (active) | inactive | inactive
13 | Cc1c(C(=O)NN2CCCCC2)nn(-c2ccc(Cl)cc2Cl)c1-c1ccc(Cl)cc1 | 16.8 µM (active) | – | – | – | inactive | inactive | inactive | inactive | inactive | inactive | inactive | inactive | – | – | 23.7 µM (active) | – | – | 11.9 µM (active) | – | –
14 | CCc1nn(CCCN2CCN(c3cccc(Cl)c3)CC2)c(=O)n1CCOc1ccccc1 | 10.6 µM (active) and 26.6 µM (active) | – | – | 23.9 µM (active) | inactive | – | 7.5 µM (active) and 26.6 µM (active) | 29.8 µM (active) and inactive | 29.8 µM (active) and 33.5 µM (active) | 29.8 µM (active) | inactive | 23.7 µM (active) | – | inactive | – | inactive | inactive | 11.9 µM (active) and 26.6 µM (active) | inactive | –
15 | CC(=O)[C@H]1CC[C@H]2[C@@H]3C=CC4=CC(=O)CC[C@@]4(C)[C@@H]3CC[C@]12C | inactive | inactive | – | inactive | inactive | inactive | – | inactive | inactive | inactive | inactive | inactive | – | inactive | inactive | inactive | inactive | – | inactive | 13.3 µM (active)
